Assays:
Assay in all cases: protein binding microarray; high values mean tight binding
Conditions in all cases: dsDNA, one strand shown
RELARELA (p65 homodimer) = RELARELA (p65 homodimer) (Homo sapiens, UniProt Q04206 1-307)
p50p50 homodimer = p50p50 homodimer (Homo sapiens, UniProt P19838 7-356)
p52p52 homodimer = target: T1, p52p52 homodimer (Homo sapiens, UniProt Q00653 4-332)
T1 sequence: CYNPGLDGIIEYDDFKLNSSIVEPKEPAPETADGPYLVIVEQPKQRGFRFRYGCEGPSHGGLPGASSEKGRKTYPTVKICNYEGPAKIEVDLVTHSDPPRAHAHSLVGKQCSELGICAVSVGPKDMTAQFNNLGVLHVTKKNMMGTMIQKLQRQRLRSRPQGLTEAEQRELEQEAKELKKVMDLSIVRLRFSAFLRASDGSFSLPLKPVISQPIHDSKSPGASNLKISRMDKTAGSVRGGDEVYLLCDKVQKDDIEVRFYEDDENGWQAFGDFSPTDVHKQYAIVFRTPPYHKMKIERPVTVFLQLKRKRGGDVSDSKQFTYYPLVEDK

[1] = target: RELA (p65) subunit of heterodimer;p50 subunit (Homo sapiens;Homo sapiens, UniProt Q04206;P19838 1-307;7-356)
RELA (p65) subunit of heterodimer;p50 subunit, sequence (Q04206 1-307, chain 1 of 2): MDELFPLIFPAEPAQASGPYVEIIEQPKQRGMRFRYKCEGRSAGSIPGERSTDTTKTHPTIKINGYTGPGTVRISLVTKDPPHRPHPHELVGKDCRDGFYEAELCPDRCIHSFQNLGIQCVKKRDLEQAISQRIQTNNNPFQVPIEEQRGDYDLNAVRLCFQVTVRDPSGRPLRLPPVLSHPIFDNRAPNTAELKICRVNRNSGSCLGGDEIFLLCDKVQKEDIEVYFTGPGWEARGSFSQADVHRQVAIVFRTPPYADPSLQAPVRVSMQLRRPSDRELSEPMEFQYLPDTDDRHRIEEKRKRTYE
RELA (p65) subunit of heterodimer;p50 subunit, sequence (P19838 7-356, chain 2 of 2): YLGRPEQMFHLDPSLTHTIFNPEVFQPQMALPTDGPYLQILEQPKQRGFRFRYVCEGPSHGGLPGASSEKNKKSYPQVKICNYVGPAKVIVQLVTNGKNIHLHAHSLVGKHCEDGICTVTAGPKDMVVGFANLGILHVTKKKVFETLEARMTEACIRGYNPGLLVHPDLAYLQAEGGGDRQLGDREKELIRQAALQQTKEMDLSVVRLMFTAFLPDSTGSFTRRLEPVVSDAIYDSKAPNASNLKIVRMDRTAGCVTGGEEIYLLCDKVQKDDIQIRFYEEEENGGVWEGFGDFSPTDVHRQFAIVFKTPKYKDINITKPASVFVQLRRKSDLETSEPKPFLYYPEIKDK

[2] = target: RELA (p65) subunit of heterodimer;p52 subunit (Homo sapiens;Homo sapiens, UniProt Q04206;Q00653 1-307;4-332)
RELB subunit;p50 subunit = RELB subunit;p50 subunit (Homo sapiens;Homo sapiens, UniProt Q01201;P19838 120-401;7-356)
RELB subunit;p52 subunit = target: T2, RELB subunit;p52 subunit (Homo sapiens;Homo sapiens, UniProt Q01201;Q00653 120-401;4-332)
T2 sequence 1: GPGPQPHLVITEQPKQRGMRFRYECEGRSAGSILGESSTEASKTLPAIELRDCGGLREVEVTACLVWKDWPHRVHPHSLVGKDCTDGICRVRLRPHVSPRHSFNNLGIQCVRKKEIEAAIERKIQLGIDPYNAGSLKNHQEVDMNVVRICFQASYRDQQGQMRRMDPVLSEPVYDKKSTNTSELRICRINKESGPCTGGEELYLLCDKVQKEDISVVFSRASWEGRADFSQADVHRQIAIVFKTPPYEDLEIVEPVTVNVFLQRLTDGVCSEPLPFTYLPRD
T2 sequence 2: T1 sequence

[3] = target: C-Rel subunit;p50 subunit (Homo sapiens;Homo sapiens, UniProt Q04864;P19838 1-285;7-356)
[4] = target: T3, C-Rel subunit;p52 subunit (Homo sapiens;Homo sapiens, UniProt Q04864;Q00653 1-285;4-332)
T3 sequence 1: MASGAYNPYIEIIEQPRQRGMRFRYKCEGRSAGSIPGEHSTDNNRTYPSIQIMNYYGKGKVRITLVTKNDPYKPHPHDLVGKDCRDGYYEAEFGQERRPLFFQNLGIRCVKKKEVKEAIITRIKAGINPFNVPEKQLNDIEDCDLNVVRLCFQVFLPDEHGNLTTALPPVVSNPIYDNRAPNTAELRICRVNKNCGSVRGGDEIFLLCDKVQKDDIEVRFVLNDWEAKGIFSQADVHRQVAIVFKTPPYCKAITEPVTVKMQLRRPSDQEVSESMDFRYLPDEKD
T3 sequence 2: T1 sequence

p50p50 homodimer, sequence (P19838 7-356): as the sequence (P19838 7-356, chain 2 of 2) above
RELARELA (p65 homodimer), sequence (Q04206 1-307): as the sequence (Q04206 1-307, chain 1 of 2) above

AAGTTATCCCC
binding signal (RELARELA (p65 homodimer)): 0.516 z-score | binding signal (p50p50 homodimer): 1.08 z-score | binding signal (p52p52 homodimer): 0.864 z-score | binding signal [1]: 0.995 z-score | binding signal [2]: 0.69 z-score | binding signal (RELB subunit;p50 subunit): 1.26 z-score | binding signal (RELB subunit;p52 subunit): 1.11 z-score | binding signal [3]: 1.16 z-score | binding signal [4]: 0.506 z-score

CGATATATCCC
binding signal (RELARELA (p65 homodimer)): 0.113 z-score | binding signal (p50p50 homodimer): -0.443 z-score | binding signal (p52p52 homodimer): -0.0767 z-score | binding signal [1]: -0.33 z-score | binding signal [2]: -0.28 z-score | binding signal (RELB subunit;p50 subunit): -0.357 z-score | binding signal (RELB subunit;p52 subunit): -0.154 z-score | binding signal [3]: -0.427 z-score | binding signal [4]: -0.465 z-score

GAAGATGCCCC
binding signal (RELARELA (p65 homodimer)): 0.0529 z-score | binding signal (p50p50 homodimer): 0.407 z-score | binding signal (p52p52 homodimer): 0.0127 z-score | binding signal [1]: 0.599 z-score | binding signal [2]: 0.186 z-score | binding signal (RELB subunit;p50 subunit): 0.421 z-score | binding signal (RELB subunit;p52 subunit): 0.376 z-score | binding signal [3]: 0.679 z-score | binding signal [4]: 0.228 z-score

AGGTATACCCT
binding signal (RELARELA (p65 homodimer)): -0.0429 z-score | binding signal (p50p50 homodimer): -0.139 z-score | binding signal (p52p52 homodimer): -0.102 z-score | binding signal [1]: -0.262 z-score | binding signal [2]: -0.241 z-score | binding signal (RELB subunit;p50 subunit): -0.242 z-score | binding signal (RELB subunit;p52 subunit): -0.17 z-score | binding signal [3]: -0.467 z-score | binding signal [4]: -0.258 z-score

CGATACCTCCC
binding signal (RELARELA (p65 homodimer)): -0.139 z-score | binding signal (p50p50 homodimer): -0.527 z-score | binding signal (p52p52 homodimer): -0.392 z-score | binding signal [1]: -0.477 z-score | binding signal [2]: -0.641 z-score | binding signal (RELB subunit;p50 subunit): -0.466 z-score | binding signal (RELB subunit;p52 subunit): -0.506 z-score | binding signal [3]: -0.897 z-score | binding signal [4]: -0.543 z-score

AAGGAGCTCCC
binding signal (RELARELA (p65 homodimer)): -0.693 z-score | binding signal (p50p50 homodimer): -0.999 z-score | binding signal (p52p52 homodimer): -0.562 z-score | binding signal [1]: -0.64 z-score | binding signal [2]: -0.893 z-score | binding signal (RELB subunit;p50 subunit): -0.741 z-score | binding signal (RELB subunit;p52 subunit): -0.874 z-score | binding signal [3]: -0.927 z-score | binding signal [4]: -0.843 z-score

AGGTTGCTCCC
binding signal (RELARELA (p65 homodimer)): -0.396 z-score | binding signal (p50p50 homodimer): -0.987 z-score | binding signal (p52p52 homodimer): -0.528 z-score | binding signal [1]: -0.584 z-score | binding signal [2]: -0.648 z-score | binding signal (RELB subunit;p50 subunit): -0.569 z-score | binding signal (RELB subunit;p52 subunit): -0.67 z-score | binding signal [3]: -0.696 z-score | binding signal [4]: -0.587 z-score

AAGATCGTCCC
binding signal (RELARELA (p65 homodimer)): 0.328 z-score | binding signal (p50p50 homodimer): 0.168 z-score | binding signal (p52p52 homodimer): 0.307 z-score | binding signal [1]: -0.197 z-score | binding signal [2]: -0.135 z-score | binding signal (RELB subunit;p50 subunit): 0.309 z-score | binding signal (RELB subunit;p52 subunit): 0.078 z-score | binding signal [3]: 0.266 z-score | binding signal [4]: -0.166 z-score

AGAAAATCCCT
binding signal (RELARELA (p65 homodimer)): 1.08 z-score | binding signal (p50p50 homodimer): 1.27 z-score | binding signal (p52p52 homodimer): 1.8 z-score | binding signal [1]: 1.28 z-score | binding signal [2]: 1.37 z-score | binding signal (RELB subunit;p50 subunit): 1.49 z-score | binding signal (RELB subunit;p52 subunit): 1.61 z-score | binding signal [3]: 1.12 z-score | binding signal [4]: 1.62 z-score

AAGGGTTTCCC
binding signal (RELARELA (p65 homodimer)): 2.18 z-score | binding signal (p50p50 homodimer): 0.668 z-score | binding signal (p52p52 homodimer): 1.31 z-score | binding signal [1]: 1.15 z-score | binding signal [2]: 1.43 z-score | binding signal (RELB subunit;p50 subunit): 0.696 z-score | binding signal (RELB subunit;p52 subunit): 1.17 z-score | binding signal [3]: 1.07 z-score | binding signal [4]: 1.57 z-score

AGAGAGGTCCT
binding signal (RELARELA (p65 homodimer)): 0.413 z-score | binding signal (p50p50 homodimer): -1.58 z-score | binding signal (p52p52 homodimer): -0.36 z-score | binding signal [1]: -0.866 z-score | binding signal [2]: -0.592 z-score | binding signal (RELB subunit;p50 subunit): -0.624 z-score | binding signal (RELB subunit;p52 subunit): -0.363 z-score | binding signal [3]: -1.31 z-score | binding signal [4]: -0.537 z-score

GAATACATCCT
binding signal (RELARELA (p65 homodimer)): -0.313 z-score | binding signal (p50p50 homodimer): -0.946 z-score | binding signal (p52p52 homodimer): -0.677 z-score | binding signal [1]: -0.816 z-score | binding signal [2]: -0.805 z-score | binding signal (RELB subunit;p50 subunit): -0.977 z-score | binding signal (RELB subunit;p52 subunit): -0.824 z-score | binding signal [3]: -1.36 z-score | binding signal [4]: -0.87 z-score

GGATGAACCCT
binding signal (RELARELA (p65 homodimer)): -0.273 z-score | binding signal (p50p50 homodimer): -1.25 z-score | binding signal (p52p52 homodimer): -0.595 z-score | binding signal [1]: -0.588 z-score | binding signal [2]: -0.76 z-score | binding signal (RELB subunit;p50 subunit): -0.936 z-score | binding signal (RELB subunit;p52 subunit): -0.814 z-score | binding signal [3]: -1.23 z-score | binding signal [4]: -0.571 z-score

AGGAAAGTCCC
binding signal (RELARELA (p65 homodimer)): 2.97 z-score | binding signal (p50p50 homodimer): 0.984 z-score | binding signal (p52p52 homodimer): 2.54 z-score | binding signal [1]: 2.16 z-score | binding signal [2]: 1.77 z-score | binding signal (RELB subunit;p50 subunit): 1.45 z-score | binding signal (RELB subunit;p52 subunit): 1.93 z-score | binding signal [3]: 2.17 z-score | binding signal [4]: 2.89 z-score

AAAGAATTCCC
binding signal (RELARELA (p65 homodimer)): 2.27 z-score | binding signal (p50p50 homodimer): 1.08 z-score | binding signal (p52p52 homodimer): 1.36 z-score | binding signal [1]: 1.57 z-score | binding signal [2]: 1.25 z-score | binding signal (RELB subunit;p50 subunit): 1.07 z-score | binding signal (RELB subunit;p52 subunit): 0.975 z-score | binding signal [3]: 1.54 z-score | binding signal [4]: 1.12 z-score

GAATGGCCCCT
binding signal (RELARELA (p65 homodimer)): -0.247 z-score | binding signal (p50p50 homodimer): 0.432 z-score | binding signal (p52p52 homodimer): 0 z-score | binding signal [1]: 0.128 z-score | binding signal [2]: 0.262 z-score | binding signal (RELB subunit;p50 subunit): 0.27 z-score | binding signal (RELB subunit;p52 subunit): 0.242 z-score | binding signal [3]: -0.321 z-score | binding signal [4]: -0.168 z-score

GGGAAGCTCCC
binding signal (RELARELA (p65 homodimer)): 1.42 z-score | binding signal (p50p50 homodimer): 0.219 z-score | binding signal (p52p52 homodimer): 1.52 z-score | binding signal [1]: 1.07 z-score | binding signal [2]: 1.16 z-score | binding signal (RELB subunit;p50 subunit): 0.839 z-score | binding signal (RELB subunit;p52 subunit): 0.35 z-score | binding signal [3]: 0.354 z-score | binding signal [4]: 0.716 z-score

GGAATTACCCC
binding signal (RELARELA (p65 homodimer)): 2.91 z-score | binding signal (p50p50 homodimer): 0.961 z-score | binding signal (p52p52 homodimer): 1.76 z-score | binding signal [1]: 1.92 z-score | binding signal [2]: 2.08 z-score | binding signal (RELB subunit;p50 subunit): 1.18 z-score | binding signal (RELB subunit;p52 subunit): 1.85 z-score | binding signal [3]: 1.44 z-score | binding signal [4]: 2.35 z-score

AGATAAGTCCC
binding signal (RELARELA (p65 homodimer)): 0.485 z-score | binding signal (p50p50 homodimer): 1.11 z-score | binding signal (p52p52 homodimer): 0.806 z-score | binding signal [1]: 1.13 z-score | binding signal [2]: 0.806 z-score | binding signal (RELB subunit;p50 subunit): 1.2 z-score | binding signal (RELB subunit;p52 subunit): 0.954 z-score | binding signal [3]: 0.899 z-score | binding signal [4]: 0.335 z-score

AAGGATACCCC
binding signal (RELARELA (p65 homodimer)): 0.0433 z-score | binding signal (p50p50 homodimer): 0.446 z-score | binding signal (p52p52 homodimer): 0.189 z-score | binding signal [1]: 0.436 z-score | binding signal [2]: 0.502 z-score | binding signal (RELB subunit;p50 subunit): 0.457 z-score | binding signal (RELB subunit;p52 subunit): 0.95 z-score | binding signal [3]: 0.507 z-score | binding signal [4]: 0.247 z-score

AGGTTGGCCCC
binding signal (RELARELA (p65 homodimer)): -0.789 z-score | binding signal (p50p50 homodimer): -0.369 z-score | binding signal (p52p52 homodimer): -0.374 z-score | binding signal [1]: -0.277 z-score | binding signal [2]: -0.287 z-score | binding signal (RELB subunit;p50 subunit): -0.0488 z-score | binding signal (RELB subunit;p52 subunit): -0.238 z-score | binding signal [3]: -0.00473 z-score | binding signal [4]: 0.0517 z-score

AGAAGATTCCT
binding signal (RELARELA (p65 homodimer)): 0.055 z-score | binding signal (p50p50 homodimer): -1.1 z-score | binding signal (p52p52 homodimer): -0.567 z-score | binding signal [1]: -0.642 z-score | binding signal [2]: -0.681 z-score | binding signal (RELB subunit;p50 subunit): -0.914 z-score | binding signal (RELB subunit;p52 subunit): -0.843 z-score | binding signal [3]: -0.495 z-score | binding signal [4]: -0.373 z-score

Reference: article PMC3218832
